From PubChem BioAssay (NCATS)
Results filed as inconclusive are left out. Activity calls are given as the source filed them. Unless noted, calls come from the whole dose curve; as a rule, active = well fitted curve in the direction sought with a large enough effect; inconclusive = small, poorly fitted or top-dose-only effect, or another doubt; inactive = no such curve, though single readings can be large; an effect the other way counts as inactive or inconclusive.

assay: qHTS Assay for Identifying Gametocytocidal Compounds (AID 743244); note: potency is the fitted concentration of half-maximal effect;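 for max response: % is set by controls: 0 for no effect and ±100 for the full control effect; actives lower the fluorescent signal which means gametocytes are killed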; conditions: P. falciparum 3D7 stage III-V gametocytes, alamarBlue, 72 h; max response: stronger effect = lower value
Procedure, shortened: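 Stage III-V P. falciparum 3D7 gametocytes, 20,000 per well, were exposed to compounds for 72 h at 37C, 5% CO2. AlamarBlue was then added for 24 h and viability was read as fluorescence at Ex 525/Em 598 nm.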

Row | Structure (SMILES) | max response | Potency
1 | CCOC(=O)Nc1ccc2c(c1)N(C(=O)CCN1CCOCC1)c1ccccc1S2 | 12.1% (inactive) | 
2 | CNCCCCOc1ccccc1Cc1ccccc1 |  | 18.7 µM (active)
3 | CCCCN1C[C@H](O)[C@@H](O)[C@H](O)[C@H]1CO | 2.05% (inactive) | 
4 | COc1cc(C(=O)NCc2ccc(OCCN(C)C)cc2)cc(OC)c1OC | 1.8% (inactive) | 
5 | CCOC(=O)c1ccc(N)cc1 | 11.9% (inactive) | 
6 | Nc1nc(Cl)nc2c1ncn2[C@@H]1O[C@H](CO)[C@@H](O)[C@@H]1F | 14.9% (inactive) | 
7 | C/C=C/C=N/NC(=O)c1ccncc1 | -5.06% (inactive) | 
8 | Nc1ccc(S(=O)(=O)Nc2cnc3ccccc3n2)cc1 | -6.45% (inactive) | 
9 | COc1ccc(S(=O)(=O)N2c3ccc(Cl)cc3[C@@](O)(c3ccccc3Cl)[C@H]2C(=O)N2CCC[C@@H]2C(N)=O)cc1OC | 20.2% (inactive) | 
10 | C[N+]12CCC(CC1)C(OC(=O)C(O)(c1ccccc1)c1ccccc1)C2 (centres undefined) | -5.86% (inactive) | 
11 | NS(=O)(=O)Cc1noc2ccccc12 | -3.32% (inactive) | 
12 | N#CCC(=O)NN | -7.78% (inactive) | 
13 | C[C@@H](O)[C@H]1C(=O)N2C(C(=O)O)=C(S[C@@H]3CN[C@H](CNS(N)(=O)=O)C3)[C@H](C)[C@H]12 | 13.8% (inactive) | 
14 | C=C1c2cccc(O)c2C(O)=C2C(=O)[C@]3(O)C(O)=C(C(N)=O)C(=O)[C@@H](N(C)C)[C@@H]3[C@@H](O)[C@H]12 | -4.37% (inactive) | 
15 | C[N+]1(CC2COC(c3ccccc3)(C3CCCCC3)O2)CCCCC1 (centres undefined) |  | 11.2 µM (active)
16 | CCCCCCCCCCCCOCCOCCOCCOCCOCCOCCOCCOCCOCCO | 14.7% (inactive) | 
17 | CC(CNC1CCCCC1)OC(=O)c1ccccc1 (centres undefined) | 10.4% (inactive) | 
18 | CCN(CC)CCOC(=O)C1(c2ccccc2)CCCC1 | -2.23% (inactive) | 

Row | Structure (SMILES) | max response | Potency
19 | C[C@@H](O)[C@H]1C(=O)N2C(C(=O)O)=C([C@H]3CCCO3)S[C@H]12 | -9.42% (inactive) | 
20 | CCCCc1cc2ccccc2c(OCCN(C)C)n1 | -5.86% (inactive) | 
21 | Cc1ccc(S(=O)(=O)NC(=O)NC2CCCC2)cc1 | 3.98% (inactive) | 
22 | COc1cc(C(=S)N2CCOCC2)ccc1O | 19.6% (inactive) | 
23 | C[C@]12CCC(=O)C=C1C=C[C@@H]1[C@@H]2CC[C@@]2(C)[C@H]1CC[C@@]21CCC(=O)O1 | 1.8% (inactive) | 
24 | COc1ccc(CN(CCN(C)C)c2ncccn2)cc1 | -8.37% (inactive) | 
25 | CO[C@H]1C=CO[C@@]2(C)Oc3c(C)c(O)c4c(O)c(c(/C=N/N5CCN(C)CC5)c(O)c4c3C2=O)NC(=O)/C(C)=C\C=C[C@H](C)[C@H](O)[C@@H](C)[C@@H](O)[C@@H](C)[C@H](OC(C)=O)[C@@H]1C |  | 15.8 µM (active)
26 | CN1CCN(C2=Nc3cc(F)ccc3Cc3ccccc32)CC1 | 29% (inactive) | 
27 | FC1(F)C(F)(F)C(F)(F)C2(F)C(F)(F)C(F)(F)C(F)(F)C(F)(F)C2(F)C1(F)F (centres undefined) | -4.02% (inactive) | 
28 | CC(C)n1c(/C=C/[C@@H](O)C[C@@H](O)CC(=O)O)c(-c2ccc(F)cc2)c2ccccc21 | -9.47% (inactive) | 
29 | CCC(Cc1c(I)cc(I)c(N)c1I)C(=O)O (centres undefined) | 3.24% (inactive) | 
30 | O=C(O)CCc1nc2ccccc2[nH]1 | 8.17% (inactive) | 
31 | N/C(=N\N=C\c1ccc(Cl)cc1)N/N=C/c1ccc(Cl)cc1 | 0.563% (inactive) | 
32 | COP(=O)(OC)OC(c1ccc(Cl)cc1)P(=O)(OC)OC (centres undefined) | 0.577% (inactive) | 
33 | O=C(O)CCNC(=O)c1ccccc1 | 7.27% (inactive) | 
34 | O=C(O)C1(C(=O)O)CCC1.[NH2-].[NH2-].[Pt+2] | -10.4% (inactive) | 
35 | NC(=O)C1(N2CCCCC2)CCN(CCCC(=O)c2ccc(F)cc2)CC1 | 6.95% (inactive) | 

assay: qHTS profiling for inhibitors of Plasmodium falciparum (3D7) proliferation (AID 743322; call rule not given here;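 note: infected erythrocytes exposed to compound for 72 h before lysis; 100% = DMSO vehicle wells and 0% = 0.29 µM artemisinin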); conditions: P. falciparum 3D7 proliferation; at 28.7 µM (top of the series) unless noted
Procedure, shortened: (§1)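 Parasite DNA was quantified by SYBR Green I fluorescence (ex 485, em 535 nm) after overnight lysis in saponin/Triton buffer at room temperature. Cultures at 0.3% parasitemia and 2.5% hematocrit were first exposed to compound for 72 h at 37 C; signals were normalised to artemisinin (0.29 uM) and vehicle wells.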

Row | Structure (SMILES) | remaining parasite growth % (stronger effect = lower value)
36 | CNCCCCOc1ccccc1Cc1ccccc1 | 65.9%
37 | CC(CNC1CCCCC1)OC(=O)c1ccccc1 (centres undefined) | 106% [at 9.63 µM]
38 | O=C1C(=O)c2ccccc2C(O)=C1C1CCC(c2ccc(Cl)cc2)CC1 (centres undefined) | 9.76e-05%
39 | C[N+]1(C)CCC(=C(c2ccccc2)c2ccccc2)CC1 | 4.05% [at 18.4 µM]

assay: qHTS profiling for inhibitors of Plasmodium falciparum (DD2) proliferation (AID 743323; call rule not given here); conditions: lower = more inhibition; at 28.7 µM (top of the series) unless noted
Procedure, shortened: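 1536-well qHTS; infected RBCs 0.3% parasitemia/2.5% Hct final; cpd 72 h 37 C 5% CO2; lysis buffer + SYBR Green I, o/n RT dark; FI 485/535; norm. to 0.29 uM artemisinin and DMSO, plate-stack corrected.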

Row | Structure (SMILES) | activity, percent of control
40 | CNCCCCOc1ccccc1Cc1ccccc1 | 31.1%
41 | CC(CNC1CCCCC1)OC(=O)c1ccccc1 (centres undefined) | 61.4% [at 9.63 µM]
42 | O=C1C(=O)c2ccccc2C(O)=C1C1CCC(c2ccc(Cl)cc2)CC1 (centres undefined) | 3.7%
43 | C[N+]1(C)CCC(=C(c2ccccc2)c2ccccc2)CC1 | 22.2% [at 18.4 µM]

assay: qHTS profiling for inhibitors of Plasmodium falciparum (HB3) proliferation (AID 743324); conditions: Plasmodium falciparum HB3 blood-stage proliferation; at 28.7 µM (top of the series) unless noted;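 note: 100% = DMSO vehicle wells and 0% = artemisinin-treated control wells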
Procedure, shortened: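 SYBR Green fluorescence (485 ex/535 em) of lysed cultures, incubated overnight at room temperature in the dark, quantifies parasite DNA. Infected erythrocytes at 0.3% parasitemia and 2.5% hematocrit were exposed 72 h; values normalized to DMSO and 0.29 uM artemisinin controls.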

Row | Structure (SMILES) | remaining proliferation (% of control), lower = more inhibition
44 | CNCCCCOc1ccccc1Cc1ccccc1 | 42.9%
45 | CC(CNC1CCCCC1)OC(=O)c1ccccc1 (centres undefined) | 111% [at 9.63 µM]
46 | O=C1C(=O)c2ccccc2C(O)=C1C1CCC(c2ccc(Cl)cc2)CC1 (centres undefined) | 1.19%

assay: qHTS profiling of the MIPE4 collection as inhibitors of Plasmodium falciparum (3D7) proliferation (AID 743344; call rule not given here;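 note: scaled between DMSO vehicle wells and 0.29 µM artemisinin as full inhibition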); conditions: P. falciparum 3D7 in erythrocytes, SYBR Green DNA fluorescence, 72 h; at 28.5 µM (top of the series)
Procedure, shortened: as §1

Row | Structure (SMILES) | parasite growth, % of DMSO control
47 | CCOC(=O)Nc1ccc2c(c1)N(C(=O)CCN1CCOCC1)c1ccccc1S2 | 47.5%
48 | NS(=O)(=O)Cc1noc2ccccc12 | 102%
49 | O=C1C(=O)c2ccccc2C(O)=C1C1CCC(c2ccc(Cl)cc2)CC1 (centres undefined) | 9.11%
